Molecular target: T1, Methionyl-tRNA synthetase, putative (Leishmania donovani (strain BPK282A1)) (UniProt E9BF75)
T1 sequence (whole entry): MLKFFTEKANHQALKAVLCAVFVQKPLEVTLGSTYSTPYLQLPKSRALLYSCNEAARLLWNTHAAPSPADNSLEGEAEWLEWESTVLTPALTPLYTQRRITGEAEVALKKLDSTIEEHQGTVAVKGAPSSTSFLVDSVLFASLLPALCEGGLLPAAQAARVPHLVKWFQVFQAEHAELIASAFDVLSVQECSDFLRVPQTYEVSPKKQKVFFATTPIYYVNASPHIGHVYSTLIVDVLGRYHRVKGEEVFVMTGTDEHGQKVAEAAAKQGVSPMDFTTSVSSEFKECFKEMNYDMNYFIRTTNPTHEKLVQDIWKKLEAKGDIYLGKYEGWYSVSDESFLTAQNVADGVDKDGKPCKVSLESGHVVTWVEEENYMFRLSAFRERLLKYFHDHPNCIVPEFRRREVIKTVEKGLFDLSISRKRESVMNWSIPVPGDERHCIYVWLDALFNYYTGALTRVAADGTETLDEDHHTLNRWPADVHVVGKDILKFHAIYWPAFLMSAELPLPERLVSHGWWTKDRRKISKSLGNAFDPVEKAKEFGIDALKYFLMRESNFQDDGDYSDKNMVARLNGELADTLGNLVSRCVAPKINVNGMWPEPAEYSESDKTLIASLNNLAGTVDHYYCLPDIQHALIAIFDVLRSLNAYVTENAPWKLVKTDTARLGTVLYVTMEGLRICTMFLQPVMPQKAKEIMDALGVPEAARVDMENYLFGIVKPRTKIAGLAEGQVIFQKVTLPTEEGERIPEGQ
Assay: Leishmania donovani Methionine tRNA synthetase (LdMetRS):v7. Dose response assay
Type: functional
Design: conc 80 nM, time 150 minutes

Q: Which PXC50 (BOTTOM 0.466583915, HILLSLOPE 0.636268233, MAX_EFFECT 51.05162524, TOP 100.0) does the source give for `Clc1cc(Cl)cc(NCc2ccccn2)c1` here?
A: 2.71

Q: How did the PXC50 (BOTTOM 2.684604701, HILLSLOPE 0.866541634, MAX_EFFECT 62.24299065, TOP 102.5858947) turn out when `OCCNc1ccnc(Nc2ccc(F)c(F)c2)n1` was run?
A: 4.2

Q: For `Cn1ncc2c(NCCO)nc(Nc3cccc(F)c3)nc21`, which PXC50 (BOTTOM 8.925751042, HILLSLOPE 1.252459196, MAX_EFFECT 66.66666667, TOP 81.92338456) is on record?
A: 4.47

Q: Which PXC50 (BOTTOM -1.202484297, HILLSLOPE 0.574759938, MAX_EFFECT 66.34799235, TOP 100.0) does the source give for `Clc1cc(Cl)cc(NCc2ccncc2)c1` here?
A: 3.3

Q: For `Clc1cc(Cl)cc(NCc2c[nH]cn2)c1`, which PXC50 (BOTTOM -1.936831904, HILLSLOPE 1.590281355, MAX_EFFECT 96.5583174, TOP 100.0) is on record?
A: 3.41

Q: For `Clc1cc(Cl)cc(NCc2cccnc2)c1`, which PXC50 (BOTTOM -6.720584862, HILLSLOPE 0.561777258, MAX_EFFECT 60.61185468, TOP 100.0) is on record?
A: 3.18

Q: With `Cc1noc(CCNc2nc(NCCO)c3cnn(C)c3n2)n1` as the compound, how does the PXC50 (MAX_EFFECT 0.580270793) read?
A: < 4

Q: With `NS(=O)(=O)c1cccnc1Nc1cccc(F)c1` as the compound, how does the PXC50 (MAX_EFFECT 1.518026565) read?
A: < 4

Q: With `CN(CCO)c1ccnc(Cl)n1` as the compound, how does the PXC50 (MAX_EFFECT 1.682242991) read?
A: < 4

Q: With `COc1cccc(NC(=O)Nc2ccccc2OC)c1` as the compound, how does the PXC50 (MAX_EFFECT 2.056074766) read?
A: < 4

Q: Which PXC50 (MAX_EFFECT 2.264150943) does the source give for `Cn1ncc2c(NC3COC3)nc(Nc3ccc(F)c(F)c3)nc21` here?
A: < 4

Q: With `COC(=O)c1ccc(OC)c(NC(=O)N2CCOc3ccccc32)c1` as the compound, how does the PXC50 (MAX_EFFECT 3.018867925) read?
A: < 4

Q: For `C[C@@H](CO)Nc1ccnc(Cl)n1`, which PXC50 (MAX_EFFECT 3.177570093) is on record?
A: < 4

Q: For `NS(=O)(=O)c1cccnc1Nc1ccc(O)cc1`, which PXC50 (MAX_EFFECT 5.185185185) is on record?
A: < 4

Q: Which PXC50 (MAX_EFFECT 5.69259962) does the source give for `Cn1ncc2c(NCCO)nc(N3CCOCC3)nc21` here?
A: < 4

Q: For `NS(=O)(=O)c1cccnc1Nc1cc(C(=O)O)cc(C(F)(F)F)c1`, which PXC50 (MAX_EFFECT 6.165703276) is on record?
A: < 4

Q: Which PXC50 (MAX_EFFECT 6.168224299) does the source give for `COc1ccccc1NC(=O)Nc1ccn(C)n1` here?
A: < 4

Q: With `CN(CCO)c1nccc(Nc2ccc(F)c(F)c2)n1` as the compound, how does the PXC50 (MAX_EFFECT 7.663551402) read?
A: < 4

Q: With `COc1ccc(OC)c(NC(=O)N2CCOc3ccc(C)cc32)c1` as the compound, how does the PXC50 (MAX_EFFECT 7.777777778) read?
A: < 4

Q: How did the PXC50 (MAX_EFFECT 7.969639469) turn out when `Cn1ncc2c(NCCO)nc(NCC3CCCO3)nc21` (configuration not stated) was run?
A: < 4

Q: `NS(=O)(=O)c1cccnc1Nc1cncnc1` was tested. Which PXC50 (MAX_EFFECT 8.518518519) did it give?
A: < 4

Q: How did the PXC50 (MAX_EFFECT 10.24667932) turn out when `CN(C)c1nc(NCCO)c2cnn(C)c2n1` was run?
A: < 4

Q: For `Cc1cc(Nc2ncccc2S(N)(=O)=O)cc(C(F)(F)F)c1`, which PXC50 (MAX_EFFECT 10.97804391) is on record?
A: < 4

Q: Which PXC50 (MAX_EFFECT 11.85185185) does the source give for `Cn1ncc2c(NCCO)nc(NCCc3ccccc3)nc21` here?
A: < 4

Q: `OCCCNc1nccc(Nc2ccc(F)c(F)c2)n1` was tested. Which PXC50 (MAX_EFFECT 15.09433962) did it give?
A: < 4

Q: For `COc1ccccc1NC(=O)Nc1cccc(N)c1`, which PXC50 (MAX_EFFECT 17.00934579) is on record?
A: < 4

Q: With `COc1ccccc1NC(=O)Nc1nn(C)c2cccc(OC)c12` as the compound, how does the PXC50 (MAX_EFFECT 17.77777778) read?
A: < 4

Q: How did the PXC50 (MAX_EFFECT 18.9292543) turn out when `Clc1cc(Cl)cc(NC2COC2)c1` was run?
A: < 2.7

Q: With `Clc1cc(Cl)cc(CNCc2ncc[nH]2)c1` as the compound, how does the PXC50 (MAX_EFFECT 20.45889101) read?
A: < 2.7

Q: Which PXC50 (MAX_EFFECT 24.66539197) does the source give for `Cc1cc(CNCc2cc(Cl)cc(Cl)c2)no1` here?
A: < 2.7

Q: For `Clc1cc(Cl)cc(NCc2ccc3[nH]ncc3c2)c1`, which PXC50 (MAX_EFFECT 28.48948375) is on record?
A: < 2.7

Q: For `Oc1ccccc1-c1nc(Nc2ccccc2Cl)c2ccccc2n1`, which PXC50 (MAX_EFFECT 30.74074074) is on record?
A: < 4

Q: For `COc1ccccc1NC(=O)NCC1CCCCC1`, which PXC50 (MAX_EFFECT 34.20560748) is on record?
A: < 4

Q: `CC(NCc1cc(Cl)cc(Cl)c1)C1CCCN(C(=O)OC(C)(C)C)C1` (configuration not stated) was tested. Which PXC50 (MAX_EFFECT 36.52007648) did it give?
A: < 2.7

Q: `Cn1ncc2c(NCCO)nc(NCCn3cccn3)nc21` was tested. Which PXC50 (MAX_EFFECT 36.99421965) did it give?
A: < 4

Q: How did the PXC50 (MAX_EFFECT 45.69789675) turn out when `Clc1cc(Cl)cc(CNCc2ccccn2)c1` was run?
A: < 2.7

Q: Which PXC50 (BOTTOM 0.900407202, HILLSLOPE 1.012545194, MAX_EFFECT 78.11320755, TOP 96.15766895) does the source give for `C[C@@H](CO)Nc1nc(Nc2ccc(F)c(F)c2)nc2c1cnn2C` here?
A: 4.67

Q: How did the PXC50 (BOTTOM 1.104460677, HILLSLOPE 1.218727258, MAX_EFFECT 102.5925926, TOP 101.9327021) turn out when `O=c1nc(NCCCNC2CCOc3c(Cl)cc(Cl)cc32)[nH]c2ccccc12` (configuration not stated) was run?
A: 6.05

Q: With `Clc1cc(Cl)cc(CNCc2ccc3[nH]ncc3c2)c1` as the compound, how does the PXC50 (BOTTOM 1.106249154, HILLSLOPE 1.041028332, MAX_EFFECT 65.20076482, TOP 65.36183651) read?
A: 3.99

Q: With `Cn1ncc2c(NCCO)nc(Nc3cccc(Cl)c3)nc21` as the compound, how does the PXC50 (BOTTOM 2.482705833, HILLSLOPE 1.074607965, MAX_EFFECT 81.43133462, TOP 87.71460066) read?
A: 5.07

Q: `Cn1ncc2c(NC3CCC3)nc(Nc3ccc(F)c(F)c3)nc21` was tested. Which PXC50 (BOTTOM 4.327233824, HILLSLOPE 1.310483513, MAX_EFFECT 62.26415094, TOP 64.55009742) did it give?
A: 5.13

Q: `Clc1cc(Cl)cc(CNCc2ccc3[nH]ccc3c2)c1` was tested. Which PXC50 (BOTTOM 7.303470977, HILLSLOPE 1.421171765, MAX_EFFECT 85.85086042, TOP 90.87319761) did it give?
A: 4.04

Q: With `Cn1ncc2c(NC3CCOC3)nc(Nc3ccc(F)c(F)c3)nc21` (configuration not stated) as the compound, how does the PXC50 (BOTTOM 7.395126545, HILLSLOPE 0.941646955, MAX_EFFECT 86.79245283, TOP 90.65244752) read?
A: 5.1

Q: For `OCCCNc1ccnc(Nc2ccc(F)c(F)c2)n1`, which PXC50 (BOTTOM 8.063501062, HILLSLOPE 0.925044522, MAX_EFFECT 61.50943396, TOP 93.0681126) is on record?
A: 4.25

Q: `C[C@H](CO)Nc1ccnc(Nc2ccc(F)c(F)c2)n1` was tested. Which PXC50 (BOTTOM -1.459719323, HILLSLOPE 0.865053746, MAX_EFFECT 69.36416185, TOP 100.0) did it give?
A: 4.44

Q: Which PXC50 (BOTTOM -3.630779809, HILLSLOPE 0.738811655, MAX_EFFECT 60.88631985, TOP 100.0) does the source give for `OCCNc1ccnc(Nc2cccc(C(F)(F)F)c2)n1` here?
A: 4.28

Q: Which PXC50 (BOTTOM -8.924411722, HILLSLOPE 0.906080231, MAX_EFFECT 87.09055877, TOP 92.74987259) does the source give for `CN(CCO)c1ccnc(Nc2cccc(C(F)(F)F)c2)n1` here?
A: 5.38

Q: How did the PXC50 (MAX_EFFECT 0.199600798) turn out when `COc1cc(Nc2ncccc2S(N)(=O)=O)cc(C(F)(F)F)c1` was run?
A: < 4

Q: How did the PXC50 (MAX_EFFECT 1.111111111) turn out when `CCn1c(NC(=O)Nc2ccccc2OC)nc2ccccc21` was run?
A: < 4

Q: Which PXC50 (MAX_EFFECT 2.277039848) does the source give for `CN(C)CCNc1nc(NCCO)c2cnn(C)c2n1` here?
A: < 4

Q: Which PXC50 (MAX_EFFECT 3.551401869) does the source give for `OCCNc1ccnc(Cl)n1` here?
A: < 4

Q: Which PXC50 (MAX_EFFECT 4.448742747) does the source give for `Cc1cccc(Nc2ncccc2S(N)(=O)=O)c1` here?
A: < 4

Q: `Cn1ncc2c(NCCO)nc(NCc3ccccc3)nc21` was tested. Which PXC50 (MAX_EFFECT 4.528301887) did it give?
A: < 4

Q: For `COc1ccccc1NC(=O)Nc1cnccc1OC`, which PXC50 (MAX_EFFECT 4.905660377) is on record?
A: < 4

Q: With `C[C@H](CO)Nc1ccnc(Cl)n1` as the compound, how does the PXC50 (MAX_EFFECT 5.046728972) read?
A: < 4

Q: How did the PXC50 (MAX_EFFECT 5.925925926) turn out when `Cn1c(NC(=O)Nc2ccccc2Cl)nc2ccccc21` was run?
A: < 4

Q: Which PXC50 (MAX_EFFECT 6.165703276) does the source give for `CN1CCN(c2nc(NCCO)c3cnn(C)c3n2)CC1` here?
A: < 4

Q: For `NS(=O)(=O)c1cccnc1NC1CCCCC1`, which PXC50 (MAX_EFFECT 6.986027944) is on record?
A: < 4

Q: How did the PXC50 (MAX_EFFECT 7.32177264) turn out when `OCCCNc1ccnc(Cl)n1` was run?
A: < 4

Q: How did the PXC50 (MAX_EFFECT 7.777777778) turn out when `CCn1c(NC(=O)Nc2ccccc2C)nc2ccccc21` was run?
A: < 4

Q: `CN1CCC(CNCc2cc(Cl)cc(Cl)c2)CC1` was tested. Which PXC50 (MAX_EFFECT 8.986615679) did it give?
A: < 2.7

Q: Which PXC50 (MAX_EFFECT 9.158878505) does the source give for `COc1ccccc1CNC(=O)Nc1ccccc1OC` here?
A: < 4

Source: ChEMBL document CHEMBL3988442, “University of Dundee, Small-Polar-MMV Screening Library” (2021)
